The compounds below were run on OCI-AML2 (assay: cell viability relative to vehicle control; higher = less cytotoxic). Settings: 10 µM; SRSF2 genotype: P95H/wt.
Method in brief: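 CRISPR-edited SRSF2 P95 mutant and isogenic wild-type clones of four leukaemia lines were screened against Selleck bioactive, kinase and epigenetic probe libraries, with identity-inconsistent compounds removed. Compounds were acoustically dispensed into 384-well plates at a single 10 µM dose, with 2000 cells in 50 µL medium per well. After 48 h, supernatant was removed and CellTiter-Glo luminescence was read. Viability was expressed as percent of the on-plate DMSO vehicle control, analysed in Genedata Screener.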

Compound | cell viability
O=C(O)C1=CO[C@@H](O[C@@H]2O[C@H](CO)[C@@H](O)[C@H](O)[C@H]2O)[C@H]2[C@@H]1C=C[C@]2(O)CO [Monotropein] | 90.7%
Cn1ncc(Cl)c1-c1cc(C(=O)N[C@H](CN)Cc2cccc(F)c2)sc1Cl | 33.6%
Cc1ccc(OCC(O)C(C)NC(C)C)c2c1CCC2 (stereo not given) | 92.2%
CN1CCCN(C(=O)c2cccc(-c3ccc(/C=C4/C(=O)Nc5ccc(Cl)cc54)o3)c2)CC1 | 0.21%
O=S(=O)(c1ccccc1)c1cnc2c(N3CCNCC3)cccc2c1 | 101%
CCn1c2ccccc2c2cc(Nc3ccnc(NCCCN4CCOCC4)n3)ccc21 | 0.41%
Cc1cn(-c2cc(NC(=O)c3ccc(C)c(Nc4nccc(-c5cnccn5)n4)c3)cc(C(F)(F)F)c2)cn1 [Radotinib] | 103%
CCCOc1ccc2[nH]c(NC(=O)OC)nc2c1 [Oxibendazole] | 4.68%
COCC1=C(C(=O)OC(C)OC(=O)OC(C)C)N2C(=O)[C@@H](NC(=O)/C(=N\OC)c3csc(N)n3)[C@H]2SC1 (stereo not given in full) [Cefpodoxime proxetil] | 90.3%
Oc1c(F)cc(-c2cnccc2-c2ccc(N3CCOCC3)cc2)cc1F | 120%

— the supplement of paper PMC10981050
